Results taken from PubChem BioAssay (Tox21).
Values joined by “and” are separate entries in the source; they are usually repeats but may differ in a detail not shown here. Equal entries are not always repeated. Inconclusive results are not listed. More than one record can exist for a structure, and the calls need not agree. Active and inactive are the calls of the source. Unless noted, the call rests on the fitted dose curve; in most records, active means well fitted curve in the direction sought with a large enough effect in the repeat runs; inconclusive means weak or mixed curves; inactive means no such curve, though single readings can be large; an effect the other way counts as inactive or inconclusive.

Key:
[1] = qHTS assay to identify small molecule agonists of the vitamin D receptor (VDR) signaling pathway - cell viability counter screen (AID 743224); further: nearly all actives have a fitted effect of over 50% in size; further: potency means the concentration at half of the fitted maximal effect
Outline: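 Plated VDR-bla cells (4 h, 37C) received compound, incubated 16 h, then LiveBLAzer substrate 2 h RT; CellTiter-Glo added afterwards, luminescence read at 30 min.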

[2] = qHTS assay to identify small molecule antagonists of the vitamin D receptor (VDR) signaling pathway - cell viability counter screen (AID 743225); further: nearly all actives have a fitted effect of over 50% in size; further: potency means the concentration at half of the fitted maximal effect
Outline: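 VDR-bla HEK 293T cells, 4 h pre-incubation at 37C, then compound plus 1-alpha,25-dihydroxyvitamin D3 (3 nM final) for 16 h. After the beta-lactamase FRET read, CellTiter-Glo was added to the same wells; luminescence after 30 min at room temperature.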

[3] = qHTS assay to identify small molecule agonists of the NFkB signaling pathway (AID 1159509; active means well fitted curve in the direction sought with a large enough effect in the signal ratio in the repeat runs, not every such curve was filed as active; the % refers to the signal ratio; further: series mostly up to about 61 µM)
Outline: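 After overnight attachment, reporter cells received test compounds, DMSO or positive controls and were incubated 5 hr at 37 C. FRET substrate was then added for 1.5 hr at room temperature before dual-emission fluorescence reading.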

[4] = qHTS assay to identify small molecule agonists of the NFkB signaling pathway - cell viability counter screen (AID 1159515; calls by dose curve; further: nearly all actives have a fitted effect of over 55% in size; further: potency means the concentration at half of the fitted maximal effect)
Outline: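 Using the same wells as the NFkB reporter read, ME-180 NFkB-bla cells given compounds for 5 hr were assessed for viability via CellTiter-Glo, with luminescence taken after a 30 min room-temperature incubation.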

[5] = qHTS assay to identify small molecule agonists of the endoplasmic reticulum stress response signaling pathway (AID 1159516; active means well fitted activation curve with a large enough effect in the signal ratio in the repeat runs, not every such curve was filed as active; the % refers to the signal ratio)
Outline: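 An ESRE-bla HeLa cell assay: compounds were pin-transferred from DMSO onto overnight-plated cells and left 5 hr at 37 C. Substrate was then loaded for 2 hr at room temperature before reading fluorescence at 460 nm and 530 nm.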

[6] = qHTS assay to identify small molecule agonists of the endoplasmic reticulum stress response signaling pathway - cell viability counter screen (AID 1159517; calls by dose curve; further: nearly all actives have a fitted effect of over 50% in size; further: potency means the concentration at half of the fitted maximal effect)
Outline: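 Cells, HeLa ESRE-bla; density, 1,500/well; dosing, 5 hr at 37 C, 5% CO2; readout, CellTiter-Glo luminescence after 30 min RT.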

[7] = qHTS assay to identify small molecule antagonists of the retinoid-related orphan receptor gamma (ROR-gamma) signaling pathway - cell viability counter screen (AID 1159520); further: nearly all actives have a fitted effect of over 50% in size; further: potency means the concentration at half of the fitted maximal effect
Outline: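 Cytotoxicity was read from cellular ATP (CellTiter-Glo luminescence) after 16 hr at 37 C with 1 uM doxycycline induction. The inducer was added 2 hr after compound transfer to Tet-on ROR gamma CHO cells.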

[8] = target: Nuclear receptor ROR-gamma (Homo sapiens) (UniProt P51449); assay: qHTS assay to identify small molecule antagonists of the retinoid-related orphan receptor gamma (ROR-gamma) signaling pathway (AID 1159521; further: nearly all actives have a fitted effect of over 50% in size; further: potency means the concentration at half of the fitted maximal effect)
Outline: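 Tet-on RORγ CHO cells carrying a ROR response element–luciferase reporter were pretreated with compounds for 2 h, then induced with 1 uM (final) doxycycline hyclate for 16 h at 37 C. Antagonism was read as decreased ONE-Glo luminescence.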

[9] = qHTS assay to identify small molecule agonists of the AP-1 signaling pathway (AID 1159526; calls by dose curve)
[10] = qHTS assay to identify small molecule agonists of the AP-1 signaling pathway - cell viability counter screen (AID 1159525; calls by dose curve; further: nearly all actives have a fitted effect of over 55% in size)
Outline: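 Luminescent ATP readout (Cell Titer Glo, 30 min RT), normalised to DMSO and tetra n-octyl ammonium bromide controls. Cells were ME-180 AP-1-bla in 0.5% dialyzed FBS Opti-MEM, with a 5 h, 37 °C compound exposure.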

Measured: Potency

c1ccc(N=Nc2ccccc2)cc1
not listed: [10]
inactive: all other assays above

CCCCCCCCC(=O)NCc1ccc(O)c(OC)c1
not listed: [5]
inactive: all other assays above

O=[N+]([O-])c1c(Cl)c(Cl)c(Cl)c(Cl)c1Cl
not listed: [5]
inactive: all other assays above

CC(C)c1ccc(CO)cc1
not listed: [10]
inactive: all other assays above

Cc1ccc(OP(=O)(Oc2ccc(C)cc2)Oc2ccc(C)cc2)cc1
active: [8] 12.2 µM
not listed: [10]
inactive: all other assays above

Nc1ccc(-c2ccccc2)cc1
not listed: [5]
inactive: all other assays above

Oc1cc(Cl)ccc1Oc1ccc(Cl)cc1Cl
22.4 µM (active) and inactive: [4]
active: [1] 20 µM | [2] 7.08 µM and 23.9 µM | [6] 20 µM | [7] 31.4 µM and 29.8 µM | [8] 15.7 µM and 23.7 µM
inactive: [3] | [5]

CCC(C)(C)c1ccc(O)cc1
not listed: [5]
inactive: all other assays above

O=C(NC(=O)c1c(F)cccc1F)Nc1ccc(Cl)cc1
not listed: [5]
inactive: all other assays above

CCCCN(CC)c1c([N+](=O)[O-])cc(C(F)(F)F)cc1[N+](=O)[O-]
not listed: [5]
inactive: all other assays above

CCC(C)(c1ccc(O)cc1)c1ccc(O)cc1
active: [8] 54.4 µM
not listed: [5]
inactive: all other assays above

Oc1cc(Cl)ccc1Cl
not listed: [5]
inactive: all other assays above

CN(C)C(=O)Nc1ccc(Cl)cc1
not listed: [5]
inactive: all other assays above

c1ccc(-c2cccc(-c3ccccc3)c2)cc1
not listed: [10]
inactive: all other assays above

CCCCCCCCOC(=O)c1ccccc1C(=O)OCCCCCCCC
not listed: [10]
inactive: all other assays above

Cc1ccc2c(c1N)C(=O)c1ccccc1C2=O
not listed: [5]
inactive: all other assays above

N#CCCCl
not listed: [10]
inactive: all other assays above

Nc1ccc(Cl)c(Cl)c1
not listed: [10]
inactive: all other assays above

CCN(CC)C(=O)SCc1ccc(Cl)cc1
not listed: [5]
inactive: all other assays above

CCCCCCCCCCCOC(=O)c1ccccc1C(=O)OCCCCCCCCCCC
not listed: [5]
inactive: all other assays above

C[C@]12CCC(=O)C[C@@H]1CC[C@@H]1[C@@H]2CC[C@]2(C)[C@@H](O)CC[C@@H]12
not listed: [8] | [9] | [10]
inactive: all other assays above

CCOP(=S)(OCC)O/N=C(\C#N)c1ccccc1
not listed: [9] | [10]
inactive: all other assays above

C=CCc1ccc2c(c1)OCO2
not listed: [5]
inactive: all other assays above

CCOc1cc(Oc2ccc(C(F)(F)F)cc2Cl)ccc1[N+](=O)[O-]
not listed: [8]
inactive: all other assays above

CCCCCCOC(=O)c1ccccc1C(=O)OCCCCCC
not listed: [5]
inactive: all other assays above

CCN(CC)C(=O)/C(Cl)=C(\C)OP(=O)(OC)OC
not listed: [10]
inactive: all other assays above

CC(C)(c1cc(Cl)c(O)c(Cl)c1)c1cc(Cl)c(O)c(Cl)c1
active: [6] 43.7 µM and 43.6 µM
not listed: [9] | [10]
inactive: all other assays above

CCC(=O)O[C@H]1CC[C@H]2[C@@H]3CCC4=CC(=O)CC[C@]4(C)[C@H]3CC[C@]12C
12.3 µM (active) and inactive: [1]
active: [6] 54.9 µM and 21.3 µM
43.6 µM (active) and inactive: [2]
48.6 µM (active) and inactive: [8]
not listed: [5]
inactive: all other assays above

CC(C)(OOC(C)(C)c1ccccc1)c1ccccc1
not listed: [1] | [5]
inactive: all other assays above

O=c1oc2ccccc2c(O)c1C(CC(O)c1ccc(-c2ccc(Br)cc2)cc1)c1ccccc1 (stereo not drawn)
inactive: [1] | [3] | [4] | [7] | [10]
active: [8] 57.9 µM

COc1ccc(C(CN(C)C)C2(O)CCCCC2)cc1 (stereo not drawn)
not listed: [5] | [8] | [10]
inactive: all other assays above

ClC1C(Cl)C(Cl)C(Cl)C(Cl)C1Cl (stereo not drawn)
55.4 µM (active) and inactive: [4]
not listed: [5] | [8] | [10]
inactive: all other assays above

NC(=S)Nc1ccccc1
31.1 µM (active) and inactive: [8]
not listed: [5] | [10]
inactive: all other assays above

CCOCN(C(=O)CCl)c1c(C)cccc1CC
active: [8] 45.9 µM and 27.3 µM
not listed: [5] | [10]
inactive: all other assays above

CC(C)NC(C)C
not listed: [4] | [10]
inactive: all other assays above

Cc1ccc(N)c(N)c1
not listed: [4]
inactive: all other assays above

N#CC(Br)Br
not listed: [5] | [10]
inactive: all other assays above

CC(C)N(C(=O)SCC(Cl)=C(Cl)Cl)C(C)C
not listed: [1] | [5] | [9]
inactive: all other assays above

Cc1cc(Cl)ccc1OCCCC(=O)O
not listed: [5] | [10]
inactive: all other assays above

N#Cc1cc(Br)c(O)c(Br)c1
active: [8] 27.3 µM and 37.1 µM
not listed: [2] | [4] | [5]
inactive: all other assays above

CNC(=O)Oc1cccc2c1OC(C)(C)O2
not listed: [5] | [8]
inactive: all other assays above

CCC(CC)Nc1c([N+](=O)[O-])cc(C)c(C)c1[N+](=O)[O-]
not listed: [5] | [9]
inactive: all other assays above

CN(C)c1ccc(C(=O)c2ccc(N(C)C)cc2)cc1
not listed: [5] | [10]
inactive: all other assays above

NNC(=S)NN
active: [8] 56 µM
not listed: [5] | [9]
inactive: all other assays above

CC(C)(C)c1ccccc1O
not listed: [5] | [9]
inactive: all other assays above

Nc1ccc(-c2ccc(N)c(N)c2)cc1N
active: [8] 27.2 µM
not listed: [5] | [9]
inactive: all other assays above

CCCCC(CC)COC(=O)Cl (stereo not drawn)
not listed: [5] | [8]
inactive: all other assays above

C=CC(=O)OCCO
not listed: [4]
inactive: all other assays above

COP(=S)(OC)Oc1cc(Cl)c(Cl)cc1Cl
inactive: [1] | [2] | [3] | [4] | [6] | [7]

c1cc(OCC2CO2)ccc1Cc1ccc(OCC2CO2)cc1 (stereo not drawn)
not listed: [5] | [9] | [10]
inactive: all other assays above

Oc1ccc(-c2ccccc2)cc1
not listed: [5] | [10]
inactive: all other assays above

Cc1c(COC(=O)[C@@H]2[C@H](/C=C(\Cl)C(F)(F)F)C2(C)C)cccc1-c1ccccc1
23.8 µM (active) and inactive: [8]
not listed: [5] | [10]
inactive: all other assays above

O=P(Oc1ccccc1)(Oc1ccccc1)Oc1ccccc1
not listed: [5] | [8]
inactive: all other assays above

COC(=O)c1sccc1S(=O)(=O)NC(=O)Nc1nc(C)nc(OC)n1
not listed: [5] | [8] | [10]
inactive: all other assays above

c1ccc(P(c2ccccc2)c2ccccc2)cc1
not listed: [5] | [10]
inactive: all other assays above

O=C(Nc1ccc(Br)cc1)c1cc(Br)cc(Br)c1O
inactive: [3] | [9]
active: [1] 1.73 µM and 2.19 µM and 8.41 µM | [2] 1.95 µM | [4] 13.8 µM and 49 µM | [6] 8.68 µM and 1.95 µM and 5.35 µM | [7] 27.2 µM and 17.2 µM | [8] 13.6 µM and 10.9 µM
